In the library only some 0.26% were active in any assay of this set; here they are far more common.
Menin-MLL TR inh: displaces Texas Red mutant MLL peptide from human menin; O00255; Menin + Texas Red MLL mutant peptide, fluorescence polarization; Potency, µM (doses to about 61.6 µM), for inactives: at the highest dose FP activity change, negative = inhibition, actives largely listed as inhibitors; 270,000 compounds, 0.23% hits; AID 1768; active = well fitted inhibition curve with a large enough effect in the polarisation, with a control signal flat, not every such curve was filed as active; inconclusive = small, poorly fitted or top-dose-only effect, or effect the other way, or a change in a side signal; inactive = no such curve, though single readings can be large or run the other way; the % refers to the polarisation; also: potency is read from the fitted curve at half-maximal effect; % of control where 0% means no effect
CXXC DNA block: inhibitors of human MLL CXXC domain-DNA interaction; Q03164; MLL-CXXC / FITC-HOXA9 DNA fluorescence polarization; Potency, µM (series often up to 115 µM), without a hit: top-dose activity change, negative = inhibition, hits mostly inhibitors; 290,000 compounds, 0.037% hits; active = well fitted inhibition curve with a large enough effect in the polarisation, with a control signal flat, not every such curve was filed as active; inconclusive = small, poorly fitted or top-dose-only effect, or effect the other way, or a change in a side signal; inactive = no such curve, though single readings can be large or run the other way; the % refers to the polarisation; also: potency is read from the fitted curve at half-maximal effect
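Steps: dispense CXXC domain solution (7 uM) → pin compounds or unlabeled HOX-A9 DNA control → 5 min ambient → add FLSN-HOX-A9 solution (50 nM) → spin → 30 min ambient → fluorescence polarization. Tris pH 7.5/NaCl/DTT/BSA buffer.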
Menin-MLL FL inh: inhibitors of human menin-MLL interaction, wild-type MLL peptide; 290,000 tested, under 10 active; Fluorescence polarization, fluorescein-MLL peptide displacement from menin; FP activity change, % at 61.4 µM; AID 1766; active = well fitted curve in the direction sought with a large enough effect in the polarisation, not every such curve was filed as active; inconclusive = small, poorly fitted or top-dose-only effect, or effect the other way, or a change in a side signal; inactive = no such curve, though single readings can be large or run the other way; the % refers to the polarisation; also: % of control where 0% means no effect
Lamin A splicing: LMNA splicing modulation; HeLa LMNA splicing GFP/RFP minigene ratio, 48 h; Potency, µM (top dose mostly 46.1 µM), inactives show top-dose ratio change, negative = inhibition, usual class: inhibitors; 200,000 compounds, 0.01% hits; AID 1487; active = well fitted inhibition curve with a large enough effect in the signal ratio, with a control signal flat, not every such curve was filed as active; inconclusive = small, poorly fitted or top-dose-only effect, or effect the other way, or a change in a side signal; the % refers to the signal ratio; also: potency is read from the fitted curve at half-maximal effect; % is scaled to controls: 0 for no effect and ±100 for the full control effect
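S3 HeLa stable clones carrying a lamin A-EGFP splicing minigene plus DsRed2 were seeded at 600 cells/well in Opti-MEM with 2% FBS, pin-dosed and incubated 48 h at 37°C. Acumen cytometry (488 nm) gave the GFP/RFP total-intensity ratio.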
Epigenetic reg: derepresses silenced GFP reporter in murine cells | murine LDR cells, GFP reporter derepression, 30 h | Potency, µM (series often up to 53.9 µM), for the others: at the top dose GFP activation, hits mostly activators | 280,000 compounds, 0.2% hits; also: potency is read from the fitted curve at half-maximal effect; % of control where 0% means no effect; nearly all actives have a fitted effect of over 60% in size
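Reporter derepression read as number of fluorescent GFP-positive objects, 20-120 um in size, counted by laser-scanning cytometer. Mouse LDR line with an epigenetically silenced CMV-GFP locus; compound incubation 30 h, 37 C.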
MLL CXXC Fl: MLL CXXC-DNA interaction inhibition, fluorescein FP; shares compounds with CXXC DNA block; MLL CXXC-DNA binding, fluorescein FP; Potency, µM (series often up to 345 µM), for the others: at the top dose activity change, negative = inhibition, hits mostly inhibitors; 200 compounds, 70% hits; AID 624160; also: potency is read from the fitted curve at half-maximal effect; nearly all actives have a fitted effect of over 80% in size
MLL CXXC FP-TR: inhibitors of human MLL CXXC domain-DNA interaction, Texas Red format; shares compounds with CXXC DNA block; MLL CXXC-DNA binding, Texas Red fluorescence polarization; Potency, µM (highest dose often 345 µM), for inactives: top-dose activity change, negative = inhibition, actives largely listed as inhibitors; 200 compounds, 40% hits; AID 624161; also: potency is read from the fitted curve at half-maximal effect; % is scaled to controls: 0 for no effect and ±100 for the full control effect; nearly all actives have a fitted effect of over 75% in size
MLL CXXC HTRF: inhibitors of human MLL CXXC domain-DNA interaction, HTRF format; Potency, µM (titrated, usually from 172 µM), without a hit: at the top dose activity change, negative = inhibition, most hits filed as inhibitors; shares compounds with CXXC DNA block; 210 compounds, 30% hits; AID 624162; MLL CXXC-DNA binding, HTRF, biochemical; also: % is scaled to controls: 0 for no effect and ±100 for the full control effect; nearly all actives have a fitted effect of over 80% in size
* marks the source's active call; other numbers are inactive results; u = inconclusive; x = not tested or not shown. Unless noted, calls follow the shape of the dose curve; as a rule, active = well fitted curve in the direction sought with a large enough effect; inconclusive = small, poorly fitted or top-dose-only effect, or another doubt; inactive = no such curve, though single readings can be large; an effect the other way counts as inactive or inconclusive.

SMILES | Menin-MLL TR inh | CXXC DNA block | Menin-MLL FL inh | Lamin A splicing | Epigenetic reg | MLL CXXC Fl | MLL CXXC FP-TR | MLL CXXC HTRF
Cc1ccc(N)c(N)c1 | -15% | x | -2 | x | x | x | x | x
CN1C(=O)C(c2ccc([N+](=O)[O-])cc2[N+](=O)[O-])C(=O)N(C)C1=O | 40% | 40µM* | 4 | x | x | u | u | 40%
O=[N+]([O-])c1ccc(O)c([N+](=O)[O-])c1 | 18% | x | -2 | x | 2% | x | x | x
C[n+]1c2cc(N)ccc2cc2ccc(N)cc21 | -9% | u | u | u | 0.79µM* | 0.63µM* | 142µM* | 97µM*
CN(C(=O)Cc1ccc(Cl)c(Cl)c1)C(CN1CCCC1)c1cccc(N=C=S)c1 (configuration not stated) | x | x | x | x | 1% | x | x | x
CC(=O)Oc1c2c(c(CC=C(C)C)c3c1C(=O)C1=CC4CC5C(C)(C)OC(C/C=C(\C)C(=O)O)(C4=O)[C@]15O3)OC(C)(CCC=C(C)C)C=C2 (some centres not stated) | 5% | x | 10 | u | -1% | x | x | x
COc1ccc2c(c1OC)C(=O)OC2c1c(O)n(Cc2ccc(F)cc2)c(=O)[nH]c1=O (configuration not stated) | 50% | 13µM* | 8 | 13% | 1% | 25µM* | 113µM* | 97µM*
CC[C@@H](CO)NC(=O)[C@@H]1C=C2c3cccc4[nH]cc(c34)C[C@H]2N(C)C1 | 9% | x | u | u | 0% | -16% | 8% | 31%
